# Legend:
# Test in all cases: DAPPL (digital affinity profiling via proximity ligation, sequencing); 10 mM Tris-HCl pH 7.5, 50 mM NaCl, 1 mM DTT, 4% glycerol, room temperature, 30 min; GST-TFs on glutathione beads, 16-mer random dsDNA library, 0.1% formaldehyde crosslink after washing; high values mean tight binding
# Settings in all cases: protein: recombinant; tags: N-terminal GST; dsDNA, one strand shown
# ELK1 = biological target: T1, ELK1 (Homo sapiens, UniProt P19419 1-428)
# T1 sequence: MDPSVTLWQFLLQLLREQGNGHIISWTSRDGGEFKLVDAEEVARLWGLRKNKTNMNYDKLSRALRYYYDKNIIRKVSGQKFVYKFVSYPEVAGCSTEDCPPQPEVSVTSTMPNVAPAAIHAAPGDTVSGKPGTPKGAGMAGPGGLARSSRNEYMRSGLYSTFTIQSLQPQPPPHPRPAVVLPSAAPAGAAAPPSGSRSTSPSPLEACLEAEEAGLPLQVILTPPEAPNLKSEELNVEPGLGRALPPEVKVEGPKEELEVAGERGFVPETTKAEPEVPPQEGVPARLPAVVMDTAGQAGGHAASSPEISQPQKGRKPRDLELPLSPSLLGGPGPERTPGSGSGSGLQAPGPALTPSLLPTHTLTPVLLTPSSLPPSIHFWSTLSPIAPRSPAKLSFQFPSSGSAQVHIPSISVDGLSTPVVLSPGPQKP
# Procedure, shortened: (§1)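 Beads coated with glutathione captured GST-fused human transcription factors that had been expressed in yeast, and the factors were then given DNA barcodes and pooled with a tag-only sample. The pools were incubated with 200 nmole of a random double-stranded 16-mer DNA library in Tris/NaCl/DTT/glycerol buffer for 30 min at room temperature, washed, crosslinked with 0.1% formaldehyde and proximity-ligated with BsaI/T4 ligase at 37 °C for 1 h. PCR amplification and Illumina NextSeq500 sequencing came last. Binding signal is each hexamer's read frequency for a factor divided by its frequency for the tag-only sample.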
# GABPA = biological target: T2, GABPA (Homo sapiens, UniProt Q06546 1-454)
# T2 sequence: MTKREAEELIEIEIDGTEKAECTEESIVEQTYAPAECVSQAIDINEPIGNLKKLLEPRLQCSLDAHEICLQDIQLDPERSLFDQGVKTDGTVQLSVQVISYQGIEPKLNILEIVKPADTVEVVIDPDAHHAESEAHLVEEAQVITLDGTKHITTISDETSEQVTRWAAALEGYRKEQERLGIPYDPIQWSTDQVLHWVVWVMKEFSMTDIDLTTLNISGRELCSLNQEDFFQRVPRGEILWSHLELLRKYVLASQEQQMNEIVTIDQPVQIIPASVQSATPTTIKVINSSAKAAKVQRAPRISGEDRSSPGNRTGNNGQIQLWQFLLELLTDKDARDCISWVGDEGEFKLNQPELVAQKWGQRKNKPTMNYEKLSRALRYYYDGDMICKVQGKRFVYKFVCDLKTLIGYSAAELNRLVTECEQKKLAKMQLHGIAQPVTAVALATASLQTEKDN
# Procedure, shortened: as §1
# ERG = biological target: T3, ERG (Homo sapiens, UniProt P11308 1-479)
# T3 sequence: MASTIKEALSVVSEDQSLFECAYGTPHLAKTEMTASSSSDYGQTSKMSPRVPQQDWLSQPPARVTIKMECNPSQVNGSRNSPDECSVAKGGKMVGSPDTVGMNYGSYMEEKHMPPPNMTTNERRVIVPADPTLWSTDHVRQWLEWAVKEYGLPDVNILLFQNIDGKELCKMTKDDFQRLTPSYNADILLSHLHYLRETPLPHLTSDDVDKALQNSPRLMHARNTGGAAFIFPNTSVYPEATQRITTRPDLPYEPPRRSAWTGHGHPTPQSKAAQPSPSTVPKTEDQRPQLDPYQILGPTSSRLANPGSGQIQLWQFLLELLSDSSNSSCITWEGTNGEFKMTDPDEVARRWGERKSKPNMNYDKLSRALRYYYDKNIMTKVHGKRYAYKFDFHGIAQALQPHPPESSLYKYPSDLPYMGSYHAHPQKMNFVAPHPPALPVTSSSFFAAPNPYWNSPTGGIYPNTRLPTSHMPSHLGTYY
# Procedure, shortened: as §1
# SPIB = SPIB (Homo sapiens, UniProt Q01892 1-262)
# Procedure, shortened: as §1
# ELK3 = biological target: T4, ELK3 (Homo sapiens, UniProt P41970 1-407)
# T4 sequence: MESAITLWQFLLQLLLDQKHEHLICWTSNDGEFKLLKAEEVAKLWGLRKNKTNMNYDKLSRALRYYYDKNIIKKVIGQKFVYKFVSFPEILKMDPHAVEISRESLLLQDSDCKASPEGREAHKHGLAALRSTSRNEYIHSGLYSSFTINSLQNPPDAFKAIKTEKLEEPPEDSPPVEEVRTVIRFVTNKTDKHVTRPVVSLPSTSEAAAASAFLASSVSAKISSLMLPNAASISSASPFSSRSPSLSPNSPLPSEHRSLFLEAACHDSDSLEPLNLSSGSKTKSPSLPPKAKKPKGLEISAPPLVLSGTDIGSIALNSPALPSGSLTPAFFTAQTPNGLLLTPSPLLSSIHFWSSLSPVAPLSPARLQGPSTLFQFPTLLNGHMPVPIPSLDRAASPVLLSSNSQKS
# Procedure, shortened: as §1
# ETV5 = ETV5 (Homo sapiens, UniProt P41161 1-510)
# Procedure, shortened: as §1
# SPIC = biological target: T5, SPIC (Homo sapiens, UniProt Q8N5J4 1-248)
# T5 sequence: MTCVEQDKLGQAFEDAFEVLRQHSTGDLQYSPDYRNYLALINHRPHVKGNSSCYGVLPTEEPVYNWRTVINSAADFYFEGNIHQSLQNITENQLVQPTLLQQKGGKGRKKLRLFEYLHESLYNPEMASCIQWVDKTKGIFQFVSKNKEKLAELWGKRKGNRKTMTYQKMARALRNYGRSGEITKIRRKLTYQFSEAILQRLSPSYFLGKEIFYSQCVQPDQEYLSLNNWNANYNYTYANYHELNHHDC
# Procedure, shortened: as §1
# ELK4 = biological target: T6, ELK4 (Homo sapiens, UniProt P28324-2 1-405)
# T6 sequence: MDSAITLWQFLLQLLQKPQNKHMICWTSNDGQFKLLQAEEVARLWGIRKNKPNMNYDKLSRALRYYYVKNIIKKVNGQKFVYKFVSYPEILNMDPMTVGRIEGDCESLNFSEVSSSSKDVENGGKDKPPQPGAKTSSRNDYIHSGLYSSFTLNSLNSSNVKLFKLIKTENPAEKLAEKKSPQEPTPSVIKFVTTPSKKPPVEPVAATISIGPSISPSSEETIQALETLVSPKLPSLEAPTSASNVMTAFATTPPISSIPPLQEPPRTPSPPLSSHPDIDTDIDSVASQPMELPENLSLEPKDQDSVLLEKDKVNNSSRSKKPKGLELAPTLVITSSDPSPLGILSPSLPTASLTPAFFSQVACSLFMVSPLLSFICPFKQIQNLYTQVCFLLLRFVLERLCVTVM
# Procedure, shortened: as §1
# ETV1 = ETV1 (Homo sapiens, UniProt P50549 1-477)
# Procedure, shortened: as §1
# ERF = biological target: T7, ERF (Homo sapiens, UniProt P50548 1-548)
# T7 sequence: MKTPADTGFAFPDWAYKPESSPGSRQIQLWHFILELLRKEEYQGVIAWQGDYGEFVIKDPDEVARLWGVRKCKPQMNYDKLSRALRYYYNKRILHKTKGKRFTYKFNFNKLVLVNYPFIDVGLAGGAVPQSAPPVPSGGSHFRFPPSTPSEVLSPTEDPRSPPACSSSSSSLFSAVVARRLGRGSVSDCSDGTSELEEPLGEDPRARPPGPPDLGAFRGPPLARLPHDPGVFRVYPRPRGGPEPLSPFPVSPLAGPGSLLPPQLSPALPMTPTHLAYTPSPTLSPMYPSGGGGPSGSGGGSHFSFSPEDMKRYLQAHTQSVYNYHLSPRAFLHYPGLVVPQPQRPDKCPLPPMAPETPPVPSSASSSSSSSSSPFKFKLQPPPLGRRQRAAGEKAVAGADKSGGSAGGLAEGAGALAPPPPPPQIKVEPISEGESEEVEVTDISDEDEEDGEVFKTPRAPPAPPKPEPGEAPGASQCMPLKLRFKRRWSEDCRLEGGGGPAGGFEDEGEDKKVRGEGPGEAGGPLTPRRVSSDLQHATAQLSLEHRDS
# Procedure, shortened: as §1
# ETS2 = biological target: T8, ETS2 (Homo sapiens, UniProt P15036 1-469)
# T8 sequence: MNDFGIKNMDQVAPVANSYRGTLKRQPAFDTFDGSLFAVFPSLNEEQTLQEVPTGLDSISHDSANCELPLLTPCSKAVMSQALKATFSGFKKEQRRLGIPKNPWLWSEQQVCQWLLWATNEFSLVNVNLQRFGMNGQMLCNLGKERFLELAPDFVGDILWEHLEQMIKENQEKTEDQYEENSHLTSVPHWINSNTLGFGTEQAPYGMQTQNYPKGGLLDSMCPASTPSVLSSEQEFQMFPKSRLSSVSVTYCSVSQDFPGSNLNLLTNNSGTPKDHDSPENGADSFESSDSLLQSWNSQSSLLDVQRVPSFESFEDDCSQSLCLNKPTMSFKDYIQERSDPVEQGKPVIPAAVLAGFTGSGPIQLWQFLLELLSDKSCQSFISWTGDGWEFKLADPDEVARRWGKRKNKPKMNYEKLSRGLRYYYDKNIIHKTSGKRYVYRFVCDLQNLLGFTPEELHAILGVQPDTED
# Procedure, shortened: as §1
# SPDEF = biological target: T9, SPDEF (Homo sapiens, UniProt O95238 1-335)
# T9 sequence: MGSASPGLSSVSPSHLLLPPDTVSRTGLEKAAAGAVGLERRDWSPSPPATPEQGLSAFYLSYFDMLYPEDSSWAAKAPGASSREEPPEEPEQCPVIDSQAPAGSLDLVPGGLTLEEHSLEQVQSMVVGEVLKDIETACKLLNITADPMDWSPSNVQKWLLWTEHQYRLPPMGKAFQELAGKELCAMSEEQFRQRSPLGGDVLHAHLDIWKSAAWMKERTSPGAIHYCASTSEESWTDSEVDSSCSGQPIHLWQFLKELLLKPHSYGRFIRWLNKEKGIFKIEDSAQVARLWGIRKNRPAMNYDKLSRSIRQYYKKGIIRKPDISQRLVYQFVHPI
# Procedure, shortened: as §1
# ETV7 = biological target: T10, ETV7 (Homo sapiens, UniProt Q9Y603 1-341)
# T10 sequence: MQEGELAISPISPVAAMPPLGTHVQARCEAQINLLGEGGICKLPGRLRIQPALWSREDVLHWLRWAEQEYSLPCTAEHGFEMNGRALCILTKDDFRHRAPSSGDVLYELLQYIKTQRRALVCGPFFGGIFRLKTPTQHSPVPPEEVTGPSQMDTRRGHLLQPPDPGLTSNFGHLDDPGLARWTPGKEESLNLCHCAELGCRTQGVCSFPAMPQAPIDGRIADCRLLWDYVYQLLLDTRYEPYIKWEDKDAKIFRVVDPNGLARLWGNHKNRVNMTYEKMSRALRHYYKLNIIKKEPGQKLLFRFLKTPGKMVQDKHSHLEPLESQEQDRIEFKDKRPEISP
# Procedure, shortened: as §1
# ETV3 = biological target: T11, ETV3 (Homo sapiens, UniProt P41162-2 1-143)
# T11 sequence: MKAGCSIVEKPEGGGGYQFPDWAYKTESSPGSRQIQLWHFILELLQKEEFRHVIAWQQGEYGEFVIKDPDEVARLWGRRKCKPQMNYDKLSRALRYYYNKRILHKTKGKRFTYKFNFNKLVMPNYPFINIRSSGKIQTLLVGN
# Procedure, shortened: as §1
# ETV6 = ETV6 (Homo sapiens, UniProt P41212 1-452)
# Procedure, shortened: as §1
# ELF1 = ELF1 (Homo sapiens, UniProt P32519 1-619)
# Procedure, shortened: as §1
# ETV3L = biological target: T12, ETV3L (Homo sapiens, UniProt Q6ZN32 1-361)
# T12 sequence: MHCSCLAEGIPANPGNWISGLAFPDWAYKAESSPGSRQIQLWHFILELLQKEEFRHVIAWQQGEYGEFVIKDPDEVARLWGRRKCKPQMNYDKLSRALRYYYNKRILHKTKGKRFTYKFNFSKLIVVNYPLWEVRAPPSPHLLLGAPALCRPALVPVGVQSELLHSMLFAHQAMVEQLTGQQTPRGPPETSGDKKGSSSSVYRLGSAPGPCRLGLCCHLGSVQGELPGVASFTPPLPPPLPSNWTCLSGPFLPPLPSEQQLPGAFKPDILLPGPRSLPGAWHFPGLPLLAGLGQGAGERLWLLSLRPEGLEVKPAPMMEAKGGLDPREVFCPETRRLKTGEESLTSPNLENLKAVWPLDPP
# Procedure, shortened: as §1
# Chain of ETV5 (P41161 whole entry): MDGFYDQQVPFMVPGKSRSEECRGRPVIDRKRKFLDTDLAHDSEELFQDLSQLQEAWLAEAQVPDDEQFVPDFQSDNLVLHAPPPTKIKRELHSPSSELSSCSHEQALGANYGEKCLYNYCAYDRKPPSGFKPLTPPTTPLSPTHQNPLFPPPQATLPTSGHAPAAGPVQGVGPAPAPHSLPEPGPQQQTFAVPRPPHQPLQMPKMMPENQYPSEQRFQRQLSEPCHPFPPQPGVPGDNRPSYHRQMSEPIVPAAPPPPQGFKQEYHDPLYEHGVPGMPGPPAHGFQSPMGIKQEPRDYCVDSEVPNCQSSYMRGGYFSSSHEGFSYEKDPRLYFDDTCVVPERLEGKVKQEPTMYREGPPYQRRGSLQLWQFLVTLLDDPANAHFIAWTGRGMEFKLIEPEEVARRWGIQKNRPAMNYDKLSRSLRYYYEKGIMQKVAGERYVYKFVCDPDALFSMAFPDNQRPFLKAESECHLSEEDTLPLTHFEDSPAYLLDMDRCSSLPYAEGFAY
# Chain of SPIB (Q01892 whole entry): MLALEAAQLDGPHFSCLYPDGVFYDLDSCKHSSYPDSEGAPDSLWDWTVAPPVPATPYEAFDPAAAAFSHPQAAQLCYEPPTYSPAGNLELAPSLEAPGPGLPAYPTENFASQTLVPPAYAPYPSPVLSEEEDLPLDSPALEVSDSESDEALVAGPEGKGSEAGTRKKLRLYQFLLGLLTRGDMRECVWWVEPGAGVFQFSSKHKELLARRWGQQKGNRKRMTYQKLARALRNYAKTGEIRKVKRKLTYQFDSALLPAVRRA
# Chain of ETV6 (P41212 whole entry): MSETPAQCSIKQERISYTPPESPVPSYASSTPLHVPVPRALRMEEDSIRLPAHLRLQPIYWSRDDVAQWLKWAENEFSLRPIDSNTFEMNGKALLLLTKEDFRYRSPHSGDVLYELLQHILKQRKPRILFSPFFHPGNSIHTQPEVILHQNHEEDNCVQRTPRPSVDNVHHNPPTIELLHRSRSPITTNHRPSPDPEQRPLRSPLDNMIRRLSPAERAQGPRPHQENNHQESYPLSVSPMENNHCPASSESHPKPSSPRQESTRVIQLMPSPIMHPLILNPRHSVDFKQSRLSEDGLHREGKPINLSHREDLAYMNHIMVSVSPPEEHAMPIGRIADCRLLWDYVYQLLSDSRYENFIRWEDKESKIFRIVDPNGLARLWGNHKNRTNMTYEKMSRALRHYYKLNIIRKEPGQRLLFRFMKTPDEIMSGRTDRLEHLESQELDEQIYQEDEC
# Chain of ETV1 (P50549 whole entry): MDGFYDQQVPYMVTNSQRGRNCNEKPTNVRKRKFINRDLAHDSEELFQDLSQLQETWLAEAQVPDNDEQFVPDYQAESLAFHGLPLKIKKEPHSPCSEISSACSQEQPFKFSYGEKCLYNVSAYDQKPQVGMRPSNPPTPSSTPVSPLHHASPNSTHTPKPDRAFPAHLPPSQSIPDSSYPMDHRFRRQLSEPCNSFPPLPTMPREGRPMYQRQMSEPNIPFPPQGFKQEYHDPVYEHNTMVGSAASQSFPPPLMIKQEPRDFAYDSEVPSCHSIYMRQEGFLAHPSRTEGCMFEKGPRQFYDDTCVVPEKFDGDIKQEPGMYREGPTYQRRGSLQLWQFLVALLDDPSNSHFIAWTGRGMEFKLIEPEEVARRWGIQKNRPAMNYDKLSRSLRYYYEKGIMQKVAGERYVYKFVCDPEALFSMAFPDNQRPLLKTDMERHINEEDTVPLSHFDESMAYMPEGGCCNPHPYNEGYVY
# Chain of ELF1 (P32519 whole entry): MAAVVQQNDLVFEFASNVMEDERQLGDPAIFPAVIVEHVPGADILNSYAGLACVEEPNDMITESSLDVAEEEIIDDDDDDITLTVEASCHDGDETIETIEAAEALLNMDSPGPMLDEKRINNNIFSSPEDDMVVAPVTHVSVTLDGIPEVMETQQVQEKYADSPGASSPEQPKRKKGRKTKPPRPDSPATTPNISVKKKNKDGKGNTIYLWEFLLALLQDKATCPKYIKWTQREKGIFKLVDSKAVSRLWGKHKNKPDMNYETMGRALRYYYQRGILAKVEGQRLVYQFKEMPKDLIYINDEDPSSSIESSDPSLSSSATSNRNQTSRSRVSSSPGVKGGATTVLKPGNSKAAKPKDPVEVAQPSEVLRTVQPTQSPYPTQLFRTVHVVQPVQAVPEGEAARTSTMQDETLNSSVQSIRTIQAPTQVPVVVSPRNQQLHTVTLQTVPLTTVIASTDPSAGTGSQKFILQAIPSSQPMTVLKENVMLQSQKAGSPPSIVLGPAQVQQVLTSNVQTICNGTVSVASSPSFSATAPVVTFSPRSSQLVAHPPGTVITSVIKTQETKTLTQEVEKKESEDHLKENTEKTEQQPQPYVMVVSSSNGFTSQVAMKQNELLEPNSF
Sequence,binding signal (ELK1),binding signal (GABPA),binding signal (ERG),binding signal (SPIB),binding signal (ELK3),binding signal (ETV5),binding signal (SPIC),binding signal (ELK4),binding signal (ETV1),binding signal (ERF),binding signal (ETS2),binding signal (SPDEF),binding signal (ETV7),binding signal (ETV3),binding signal (ETV6),binding signal (ELF1),binding signal (ETV3L)
AGCGTC,"1.05 fold enrichment (6-mer frequency, TF over GST control)","1.07 fold enrichment (6-mer frequency, TF over GST control)","1.1 fold enrichment (6-mer frequency, TF over GST control)","1.04 fold enrichment (6-mer frequency, TF over GST control)","1.05 fold enrichment (6-mer frequency, TF over GST control)","1.04 fold enrichment (6-mer frequency, TF over GST control)","1.11 fold enrichment (6-mer frequency, TF over GST control)","1.01 fold enrichment (6-mer frequency, TF over GST control)","1.04 fold enrichment (6-mer frequency, TF over GST control)","1.07 fold enrichment (6-mer frequency, TF over GST control)","1.02 fold enrichment (6-mer frequency, TF over GST control)","1.08 fold enrichment (6-mer frequency, TF over GST control)","1.06 fold enrichment (6-mer frequency, TF over GST control)","1.01 fold enrichment (6-mer frequency, TF over GST control)","1.02 fold enrichment (6-mer frequency, TF over GST control)",,
GTGCCT,"1.05 fold enrichment (6-mer frequency, TF over GST control)",,,"1.05 fold enrichment (6-mer frequency, TF over GST control)",,"1.07 fold enrichment (6-mer frequency, TF over GST control)","1.2 fold enrichment (6-mer frequency, TF over GST control)","1.16 fold enrichment (6-mer frequency, TF over GST control)",,"1.07 fold enrichment (6-mer frequency, TF over GST control)","1.06 fold enrichment (6-mer frequency, TF over GST control)","1.02 fold enrichment (6-mer frequency, TF over GST control)",,"1.07 fold enrichment (6-mer frequency, TF over GST control)","1.02 fold enrichment (6-mer frequency, TF over GST control)","1.02 fold enrichment (6-mer frequency, TF over GST control)","1.17 fold enrichment (6-mer frequency, TF over GST control)"
